We go through 20 compounds from PubChem BioAssay (EPA / NIEHS).

For assay [1], the target named is human Retinoid X Receptor beta (RXRb), RXRB (gene 6257) (UniProt P28702). The assay can be described thus: ATG_RXRb_TRANS: Attagene TRANS-FACTORIAL HepG2 Assay for human Retinoid X Receptor beta (RXRb) (AID 2283013; active = hit-call score of the fitted dose curve at least 0.9, where 1 is the maximum). The method in brief:
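HepG2 cells transiently transfected with multiplexed reporter units driven by GAL4-UAS and exogenous chimeric NR-Gal4 proteins; treated 24 h. Reporter mRNA measured by RT-PCR, 6-FAM labelling and capillary electrophoresis; gain-of-signal fitted versus DMSO baseline.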

Assay [2] has as its target human Thyroid Receptor alpha (THRa1), THRA (gene 7067) (UniProt P10827). Briefly: ATG_THRa1_TRANS: Attagene TRANS-FACTORIAL HepG2 Assay for human Thyroid Receptor alpha (THRa1) (AID 2283014; active = hit-call score of the fitted dose curve at least 0.9, where 1 is the maximum). The method in brief: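 HepG2 cells transiently transfected with chimeric NR-Gal4 and GAL4-UAS reporter units, dosed 24 h. Reporter mRNA quantified by RT-PCR, fluorescent labeling, HpaI digestion and capillary electrophoresis; gain-of-signal fit versus DMSO.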

Read-out in assay [3]: E-selectin (Homo sapiens) (UniProt P16581)
The assay can be described thus: BSK_3C_Eselectin: BioMAP Diversity Plus: 3C Assay for Eselectin Biomarker Activity (AID 2283015).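 As to outcome: cell surface E-selectin protein quantified by ELISA 24 h after dosing.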 Conditions: primary human endothelial cells (HUVEC); actives raise or lower the signal. The method in brief: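 Primary human umbilical vein endothelial cells (3C system), read 24 h after compound addition; E-selectin measured by ELISA. Bidirectional curve fitting against DMSO baseline; cytotoxicity by parallel SRB total-protein staining.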

Read-out in assay [4]: Interleukin-1 alpha (IL1a), IL1A (gene 3552)
The assay can be described thus: BSK_BE3C_IL1a: BioMAP Diversity Plus: BE3C Assay for Interleukin-1 alpha (IL1a) Biomarker Activity (AID 2283016). Conditions: primary human bronchial epithelial cells; actives raise or lower the signal. Summed up: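 Human primary bronchial epithelial cells (BE3C system) were dosed with compound and IL-1a measured by ELISA 24 h later. Activity was fitted bidirectionally against DMSO baseline; cytotoxicity was tracked in parallel cultures by SRB total-protein staining.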

Read-out in assay [5]: Monocyte Chemoattractant Protein-1 (MCP1), CCL2 (gene 6347)
Briefly: BSK_3C_MCP1: BioMAP Diversity Plus: 3C Assay for Monocyte Chemoattractant Protein-1 (MCP1) Biomarker Activity (AID 2283017). Conditions: primary human endothelial cells (HUVEC); actives raise or lower the signal. Summed up:
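Human umbilical vein endothelial cells (3C system) exposed to chemicals for 24 h; MCP-1 quantified by ELISA against the DMSO baseline with bidirectional fitting, and parallel SRB staining used to assess cytotoxicity.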

Read-out in assay [6]: Monocyte Chemoattractant Protein-1 (MCP1), CCL2 (gene 6347)
The assay can be described thus: BSK_4H_MCP1: BioMAP Diversity Plus: 4H Assay for Monocyte Chemoattractant Protein-1 (MCP1) Biomarker Activity (AID 2283018). Conditions: primary human endothelial cells (HUVEC); actives raise or lower the signal. Summed up: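 Human umbilical vein endothelial cells (4H system) dosed with chemical; MCP-1 measured by ELISA 24 h after dosing. Bidirectional curve fitting against DMSO negative control as baseline; parallel SRB total-protein staining tracks overt cytotoxicity.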

Read-out in assay [7]: Human Leukocyte Antigen - DR isotype (HLADR), HLA-DRA (gene 3122)
The assay can be described thus: BSK_3C_HLADR: BioMAP Diversity Plus: 3C Assay for Human Leukocyte Antigen - DR isotype (HLADR) Biomarker Activity (AID 2283019).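 As to outcome: ELISA of cell-surface HLA-DR on HUVEC 24 h after dosing.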 Conditions: primary human endothelial cells (HUVEC); actives raise or lower the signal. The method in brief:
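HUVEC monoculture, HLA-DR measured by ELISA 24 h after chemical dosing. Fitted bidirectionally against DMSO baseline; parallel SRB staining assessed cytotoxicity, with 3C proliferation read by SRB at 48 h.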

Read-out in assay [8]: Interleukin-8 (IL8), CXCL8 (gene 3576)
Briefly: BSK_3C_IL8: BioMAP Diversity Plus: 3C Assay for Interleukin-8 (IL8) Biomarker Activity (AID 2283020). Conditions: primary human endothelial cells (HUVEC); actives raise or lower the signal. Summed up: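 Primary human umbilical vein endothelial cells (3C system) were exposed to test chemical for 24 h, then IL-8 was quantified by ELISA. Responses were fitted bidirectionally against DMSO vehicle as baseline.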

Read-out in assay [9]: Monokine induced gamma interferon (MIG), CXCL9 (gene 4283)
Briefly: BSK_3C_MIG: BioMAP Diversity Plus: 3C Assay for Monokine induced gamma interferon (MIG) Biomarker Activity (AID 2283021). Conditions: primary human endothelial cells (HUVEC); actives raise or lower the signal. Summed up:
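Primary human umbilical vein endothelial cells in the 3C system were exposed to chemical for 24 h, after which MIG was quantified by ELISA. Activity was fitted bidirectionally against DMSO as negative control and baseline.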

The target of assay [10] is human Vitamin D Receptor (VDR), VDR (gene 7421) (UniProt P11473). Briefly: ATG_VDR_TRANS: Attagene TRANS-FACTORIAL HepG2 Assay for human Vitamin D Receptor (VDR) (AID 2283022; active = hit-call score of the fitted dose curve at least 0.9, where 1 is the maximum). Summed up: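 HepG2 cells were transiently transfected with GAL4-UAS reporter units and a chimeric VDR-Gal4 construct, then dosed for 24 hours. Reporter mRNA was quantified by RT-PCR, fluorescent labeling, HpaI digestion and capillary electrophoresis; gain of signal analysed vs DMSO.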
human Vitamin D Receptor (VDR), VDR (gene 7421), sequence (P11473 whole entry, looked up, the tested form may be a part): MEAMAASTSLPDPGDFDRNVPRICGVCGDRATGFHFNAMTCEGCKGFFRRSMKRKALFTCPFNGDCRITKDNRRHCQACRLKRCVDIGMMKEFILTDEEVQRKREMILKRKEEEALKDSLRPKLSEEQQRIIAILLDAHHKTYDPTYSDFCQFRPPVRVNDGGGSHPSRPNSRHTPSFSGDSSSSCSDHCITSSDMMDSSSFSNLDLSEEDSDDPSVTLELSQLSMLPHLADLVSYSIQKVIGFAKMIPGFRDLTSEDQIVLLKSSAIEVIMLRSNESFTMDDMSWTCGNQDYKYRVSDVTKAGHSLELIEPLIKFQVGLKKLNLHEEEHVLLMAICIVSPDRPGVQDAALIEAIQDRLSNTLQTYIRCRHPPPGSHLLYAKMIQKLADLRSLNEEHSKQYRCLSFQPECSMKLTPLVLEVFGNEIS

Inconclusive results are not listed. Calls of active or inactive are those of the source. The calls were made as follows, unless noted: active = hit-call score of the fitted dose curve at least 0.9, where 1 is the maximum; inactive = score below 0.9.

E-selectin (Homo sapiens), sequence (P16581 whole entry, looked up): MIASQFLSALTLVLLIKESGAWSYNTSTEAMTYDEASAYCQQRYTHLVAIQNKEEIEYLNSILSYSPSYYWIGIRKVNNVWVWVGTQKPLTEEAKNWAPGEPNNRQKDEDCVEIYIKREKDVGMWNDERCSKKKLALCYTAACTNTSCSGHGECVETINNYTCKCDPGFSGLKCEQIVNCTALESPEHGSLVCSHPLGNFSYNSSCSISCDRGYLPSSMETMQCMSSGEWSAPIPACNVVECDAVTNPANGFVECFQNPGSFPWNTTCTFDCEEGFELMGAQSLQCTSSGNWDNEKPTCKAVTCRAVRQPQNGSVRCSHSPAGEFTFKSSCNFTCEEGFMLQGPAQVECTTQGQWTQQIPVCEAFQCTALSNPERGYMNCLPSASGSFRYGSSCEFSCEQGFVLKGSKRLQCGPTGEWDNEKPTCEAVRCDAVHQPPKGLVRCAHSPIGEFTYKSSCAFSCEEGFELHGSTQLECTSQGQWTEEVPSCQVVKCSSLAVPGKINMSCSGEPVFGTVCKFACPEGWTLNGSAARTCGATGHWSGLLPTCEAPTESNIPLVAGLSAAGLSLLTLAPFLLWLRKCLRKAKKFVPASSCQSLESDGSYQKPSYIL
human Retinoid X Receptor beta (RXRb), RXRB (gene 6257), sequence (P28702 whole entry, looked up, the tested form may be a part): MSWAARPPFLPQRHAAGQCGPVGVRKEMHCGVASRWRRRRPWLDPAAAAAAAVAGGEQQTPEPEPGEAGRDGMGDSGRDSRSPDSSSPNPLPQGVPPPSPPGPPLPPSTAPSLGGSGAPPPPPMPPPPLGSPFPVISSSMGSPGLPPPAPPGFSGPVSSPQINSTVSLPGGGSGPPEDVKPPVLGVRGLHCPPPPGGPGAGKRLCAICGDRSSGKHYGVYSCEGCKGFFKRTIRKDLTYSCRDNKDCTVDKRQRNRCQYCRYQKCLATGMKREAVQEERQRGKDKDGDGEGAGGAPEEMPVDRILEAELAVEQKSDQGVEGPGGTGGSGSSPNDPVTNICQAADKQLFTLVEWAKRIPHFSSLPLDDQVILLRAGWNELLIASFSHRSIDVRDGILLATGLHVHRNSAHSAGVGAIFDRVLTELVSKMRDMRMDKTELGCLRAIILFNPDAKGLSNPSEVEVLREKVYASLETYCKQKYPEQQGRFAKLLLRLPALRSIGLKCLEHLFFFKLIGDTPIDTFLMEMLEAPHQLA
human Thyroid Receptor alpha (THRa1), THRA (gene 7067), sequence (P10827 whole entry, looked up, the tested form may be a part): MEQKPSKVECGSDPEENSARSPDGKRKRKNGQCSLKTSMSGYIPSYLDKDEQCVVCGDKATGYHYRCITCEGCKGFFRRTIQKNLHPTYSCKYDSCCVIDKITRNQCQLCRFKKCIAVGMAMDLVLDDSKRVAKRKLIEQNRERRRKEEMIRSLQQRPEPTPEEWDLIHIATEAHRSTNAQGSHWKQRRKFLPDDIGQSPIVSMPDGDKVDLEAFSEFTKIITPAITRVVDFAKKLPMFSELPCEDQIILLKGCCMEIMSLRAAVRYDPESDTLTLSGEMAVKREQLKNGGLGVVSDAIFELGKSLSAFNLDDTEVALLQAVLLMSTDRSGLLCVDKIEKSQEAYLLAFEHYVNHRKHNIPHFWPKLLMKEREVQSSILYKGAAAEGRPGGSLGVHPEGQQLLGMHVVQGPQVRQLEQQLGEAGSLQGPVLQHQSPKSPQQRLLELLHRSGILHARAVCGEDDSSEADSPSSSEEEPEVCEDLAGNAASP

Turning to `COCC(C)O` (stereo not drawn), the compound was called inactive in assay [1], in assay [2], in assay [3], in assay [4], in [5] and in [6]. Moreover, the outcome in [7], in assay [8], in assay [9] and in assay [10] was inactive.

As for `OC1CCCCC1`, the outcome in assay [1], in assay [2], in [3], in [4], in assay [5] and in [6] was inactive. In addition, the outcome in assay [7], in [8], in assay [9] and in [10] was inactive.

By AC50 is commonly meant the concentration at which the activity in the assay is half-maximal. With `CC(C)(C)c1cccc(C(C)(C)C)c1O`, in assay [1], the AC50 was 33.5 µM (active). In addition, the call in [2], in [3], in assay [4], in assay [5], in [6] and in assay [7] was inactive. In addition, the result in assay [8] and in assay [9] was inactive.

With `CCOC(=O)CC(O)(CC(=O)OCC)C(=O)OCC`, the result in assay [3], in assay [4], in assay [5], in assay [6], in [7] and in [8] was inactive. In [9], the outcome was inactive.

For the compound `Cc1cc(C)c(O)c(C)c1`, the outcome in assay [1], in [3], in assay [4], in assay [5], in [6] and in assay [7] was inactive. In assay [8], the outcome was inactive.

With `CCCCOCCO`, the result in assay [2], in assay [3], in assay [4], in assay [5], in assay [6] and in assay [7] was inactive. The outcome in assay [8] was inactive.

Regarding `COc1cc(CCC(=O)CC(=O)CCc2ccc(O)c(OC)c2)ccc1O`, the call in assay [1], in assay [2] and in assay [10] was inactive.

For `CCCCCCCCCCCCc1ccccc1S(=O)(=O)O`, the AC50 in assay [1] was 9.1 µM (active); in [4], 14.3 µM (active). For the same compound, the outcome in [3], in assay [5], in [6], in [7], in [8] and in assay [10] was inactive.

In the case of `O=C(OCCOCCOC(=O)c1ccccc1)c1ccccc1`, the outcome in assay [2], in [3], in [4], in assay [5], in assay [6] and in assay [7] was inactive. The result in assay [8] and in assay [9] was inactive.

For the compound `CCCCC(CC)COC(=O)CCCCC(=O)OCC(CC)CCCC` (stereo not drawn), in assay [1], the AC50 is 49.1 µM (active). Also, the outcome in assay [3], in [4], in assay [5], in [6], in [7] and in [8] was inactive.

`CC(=O)NC1(c2cccc(F)c2)CCN(CC[C@@]2(c3ccc(Cl)c(Cl)c3)CN(c3ccccc3)C(=O)CO2)CC1`: the concentration at half-maximal activity (AC50) in assay [2] was 59.9 µM (active); in assay [3], 30.7 µM (active); in assay [5], 23.5 µM (active); in [7] it was 24.9 µM (active); in assay [8], 17.8 µM (active). In addition, the result in [4], in [6] and in assay [10] was inactive.

With `Cc1cc(CCN2CCN(c3nsc4ccccc34)CC2)cc2c1NC(=O)CC2(C)C`, the half-maximal activity concentration (AC50) in assay [3] is 30.9 µM (active); in assay [4], 30.5 µM (active); in assay [5] it was 30.7 µM (active); in assay [6], 8.35 µM (active); in [7] it was 10.9 µM (active); in assay [8], 33.1 µM (active). Further, the call in assay [10] was inactive.

Regarding `c1ccc2c(c1)Cc1ccccc1-2`, the AC50 in assay [1] was 61.7 µM (active). In addition, the result in [3], in [4], in [5], in [6], in [7] and in assay [8] was inactive. In addition, the compound was classed as inactive in [10].

For the compound `CCCOc1sc(C(=O)N2CCC(c3cc(CN)ccc3F)CC2)c(C)c1Br`, the compound was called inactive in [1] and in [10]. The AC50 in [3] is 11.1 µM (active); in assay [4] it was 5.86 µM (active); in assay [5] it was 7.57 µM (active); in [6], 9.52 µM (active); in assay [7], 7.77 µM (active); in assay [8], 8.8 µM (active).

As for `CN(C)C=O`, the concentration at half-maximal activity (AC50) in assay [1] is 0.74 µM (active). Besides, the outcome in assay [3], in assay [4], in assay [5], in [6], in assay [7] and in assay [8] was inactive. Also, the result in assay [9] was inactive.

Consider `FC(F)(I)C(F)(F)C(F)(F)C(F)(F)C(F)(F)C(F)(F)I`, for which the results for the concentration at half-maximal activity (AC50) in assay [1] and in [4] were 20.5 µM (active) and 30 µM (active) [middle of 5 runs], respectively.

Regarding `NCC(F)(F)C(F)(F)C(F)(F)C(F)(F)C(F)(F)C(F)(F)C(F)(F)F`, the outcome in assay [1], in assay [2], in [3], in assay [4], in assay [5] and in assay [6] was inactive. Also, the outcome in assay [7], in assay [8] and in assay [10] was inactive.

Regarding `O=C1OC2(c3ccccc31)c1cc(Br)c(O)c(Br)c1Oc1c2cc(Br)c(O)c1Br`, the call in assay [1], in assay [2] and in [10] was inactive.

Consider `COCC(C)OCC(C)O` (stereo not drawn), for which the outcome in assay [3], in assay [4], in assay [5], in [6], in assay [7] and in [8] was inactive. In addition, the outcome in [9] was inactive.

Turning to `CC(O)CO` (stereo not drawn), the result in [3], in assay [4], in [5], in [6], in assay [7] and in assay [8] was inactive. Moreover, in [10], the compound was called inactive.
